We go through 19 compounds from PubChem BioAssay AID743295 (Broad Institute, 2014).

The structures appear in SMILES notation. Potency and affinity values are given separately. A number with no mark means an inactive call.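 Rule for the calls: active = compounds lowering caspase 7 signal with dose, half-maximal concentration at most twice the top valid dose; inconclusive = flat fit with 30 to 70% inhibition, or poor fit; inactive = the rest.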

The target of the experiment is Caspase-7 (Homo sapiens) (UniProt P55210). The experiment can be described thus: human caspase-7 inhibitors, dose response, selectivity assay for caspase-6 inhibitor project, biochemical, DEVD-R110 fluorescence, cherry-pick (AID 743295). Particulars: purified caspase-7, DEVD-R110 cleavage fluorescence; series mostly up to 35 µM; activity change, negative = inhibition: at the top concentration.
Chain of Caspase-7 (Homo sapiens) (P55210 whole entry, looked up): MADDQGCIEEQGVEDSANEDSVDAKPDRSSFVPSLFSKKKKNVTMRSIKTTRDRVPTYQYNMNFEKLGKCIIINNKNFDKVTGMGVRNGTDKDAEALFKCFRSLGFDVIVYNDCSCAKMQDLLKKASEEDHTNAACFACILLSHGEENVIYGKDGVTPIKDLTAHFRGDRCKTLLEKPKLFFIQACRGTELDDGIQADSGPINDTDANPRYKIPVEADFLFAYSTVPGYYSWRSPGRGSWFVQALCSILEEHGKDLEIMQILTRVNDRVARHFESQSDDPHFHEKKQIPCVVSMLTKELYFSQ
Turning to `O=C(O)Cc1ccc(-n2cccc2)cc1`, the “activity change, negative = inhibition” value is -8.97%. With `COc1cc(NC(=O)COC(=O)c2ccc([N+](=O)[O-])s2)cc(OC)c1OC`, the “activity change, negative = inhibition” value is -7.83%. The same measure for `CNS(=O)(=O)c1cccc(C(=O)OCC(=O)N2c3ccccc3NC(=O)C2(C)C)c1`: -6.61%; for `COCCN(C(=O)COC(=O)c1cc2c(s1)CCC2)c1c(N)n(Cc2ccccc2)c(=O)[nH]c1=O`: -2.08%. As for `Cc1c(CCC(=O)O)c(=O)oc2c(C)c(OCc3ccccc3Cl)ccc12`, the “activity change, negative = inhibition” value was 11.5%. As for `Nc1ccc(Nc2ccccc2)c(S(=O)(=O)O)c1`, the figure is -8.06%; as for `Nc1cc(S(=O)(=O)O)cc([N+](=O)[O-])c1O`, -11.1%.

Regarding `COc1cc(-c2ccc(Nc3ccccc3C(=O)O)c(OC)c2)ccc1Nc1ccccc1C(=O)O`, the “activity change, negative = inhibition” value is -1.45%.

Take `O=C(COC(=O)c1ccc([N+](=O)[O-])s1)Nc1ccc(F)cc1`: the “activity change, negative = inhibition” value was 1.2%.

Take `O=P(c1ccccc1)(c1ccccc1)c1cc(S(=O)(=O)O)ccc1O`: the “activity change, negative = inhibition” value is 0.949%.

With `Oc1cc(NCCc2cccnc2)cc2cccnc12`, the “activity change, negative = inhibition” value was 0.565%.

Take `Cc1cc(C=O)c(C)n1-c1cc(C(=O)O)cc(C(=O)O)c1`: the “activity change, negative = inhibition” value was -6.4%. The same measure for `Cc1ccc(S(=O)(=O)Nc2csc(C)c2C(=O)O)cc1`: -10.4%; for `CCCc1nc2c(=O)n(C)c(=O)nc-2n(C)n1`: -4.87%.

As to `Cn1cnnc1SCC(=O)Nc1ncc([N+](=O)[O-])s1`, the “activity change, negative = inhibition” value is 11.3%. Consider `CCOC(=O)[C@H](Cc1c[nH]c2ccccc12)NC(=O)CN=[N+]=[N-]`, for which the “activity change, negative = inhibition” value was 2.34%. Turning to `C/C(CC(=O)N1CCCC1)=N\NC(=O)c1cc2ccccc2cc1O`, the “activity change, negative = inhibition” value is -3.45%. For the compound `O=C(Nc1ccc2nc3n(c(=O)c2c1)CCCCC3)c1c(F)ccc([N+](=O)[O-])c1F`, the “activity change, negative = inhibition” value is -6.37%. With `CO[C@H]1CN(C)C(=O)c2cc(NC(C)=O)ccc2OC[C@@H](C)N(C(=O)CC2CC2)C[C@H]1C`, the “activity change, negative = inhibition” value is -17.6%.
